Compound activity deposited in PubChem by National Center for Advancing Translational Sciences (NCATS).
TR SRC2 fluor cs = counter-screen for TRb-SRC2 inhibitors: fluorescence interference | hit rate 0.29% among 280,000 | TRb/SRC2 Texas Red total fluorescence interference | Potency, µM (series often up to 106 µM), without a hit: at the highest dose fluorescence change, negative = quenching; active = well fitted curve in either direction with a large enough effect; inconclusive = small, poorly fitted or top-dose-only effect
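Human TRb ligand-binding domain at 0.6 uM with 20 nM Texas Red SRC2 peptide in Tris buffer containing 1 uM T3 and 5% DMSO, incubated with compound 5 h at ambient temperature. Total fluorescence (555/632 nm) calculated as parallel + 2 × perpendicular.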
Tau FP inhib = blocks human tau fibril formation measured by polarization. K18 P301L tau heparin fibrillization, Alexa594 FP, 6 h. Potency, µM (titrated, usually from 57.7 µM), without a hit: top-dose activity, negative = inhibition, hits mostly inhibitors. hit rate 0.39% among 280,000. AID 1468; note: nearly all actives have a fitted effect of over 55% in size
Target sequence (P10636 561-689 P618L limits assumed): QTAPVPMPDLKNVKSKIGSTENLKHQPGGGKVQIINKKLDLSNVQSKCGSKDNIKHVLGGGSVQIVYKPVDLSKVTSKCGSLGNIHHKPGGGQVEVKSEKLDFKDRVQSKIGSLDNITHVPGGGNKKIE
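Quantitative HTS format: compounds meet 15 uM recombinant K18 P301L tau and Alexa 594-tau tracer in 100 mM sodium acetate pH 7; 20 uM heparin triggers fibrillization at 37 C over 6 hr; FP gives the signal.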
Tau fluor counter = counter-screen for tau fibril formation inhibitors. Potency, µM (doses to about 57.7 µM), inactives show at the top dose activity change, negative = decrease. hit rate 0.93% among 280,000. tau K18 P301L Alexa594 fluorescence, heparin fibrillization; note: nearly all actives have a fitted effect of over 55% in size
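Human K18 P301L tau (15 uM unlabeled plus 0.24 uM Alexa 594-labeled, final) in 100 mM sodium acetate pH 7 was mixed with compound and 20 uM heparin and incubated 6 hr at 37 C.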
Tau fibril ThT = tau fibrillization inhibition (ThT binding). P10636. recombinant tau K18 P301L (four-repeat tau fragment), heparin-induced fibrillization, ThT fluorescence. Potency, µM (series often up to 57.4 µM), for the others: top-dose activity, negative = inhibition, hits mostly inhibitors. hit rate 2.1% among 270,000. AID 1460; note: nearly all actives have a fitted effect of over 55% in size
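Recombinant human tau K18 fragment […] carrying P301L, 15 uM unlabeled plus 0.24 uM Alexa 594-labeled, was fibrillized with 20 uM heparin in 100 mM sodium acetate pH 7 for 6 hr at 37 C; 30 uM ThT fluorescence read after 1 hr.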
TRb SRC2 PPI = TRbeta-SRC2 interaction inhibition. Potency, µM (highest dose often 106 µM), inactives show at the highest dose activity change, negative = inhibition, actives largely listed as inhibitors. P10828. hit rate 0.065% among 280,000. TRbeta-SRC2 peptide binding, fluorescence polarization; receptor liganded with 1 µM T3;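 note: plate controls were bound peptide for no effect and peptide without receptor for full effect; nearly all actives have a fitted effect of over 50% in size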
Target sequence (P10828 whole entry, looked up): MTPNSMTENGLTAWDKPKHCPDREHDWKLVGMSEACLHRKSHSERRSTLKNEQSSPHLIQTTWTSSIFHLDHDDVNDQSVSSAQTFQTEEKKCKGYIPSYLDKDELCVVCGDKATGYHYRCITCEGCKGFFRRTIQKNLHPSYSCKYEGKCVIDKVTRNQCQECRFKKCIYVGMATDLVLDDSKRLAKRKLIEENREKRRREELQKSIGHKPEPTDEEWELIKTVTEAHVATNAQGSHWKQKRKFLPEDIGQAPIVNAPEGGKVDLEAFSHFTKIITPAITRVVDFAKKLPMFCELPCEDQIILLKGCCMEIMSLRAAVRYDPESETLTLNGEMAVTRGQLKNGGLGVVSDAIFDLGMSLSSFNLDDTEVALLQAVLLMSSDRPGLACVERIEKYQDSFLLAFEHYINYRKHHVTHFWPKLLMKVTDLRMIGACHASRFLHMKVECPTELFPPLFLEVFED
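A fluorescence polarization screen tested compounds at multiple concentrations against complex formation between 0.6 uM TRb ligand-binding domain and 20 nM Texas Red SRC2 peptide, with 1 uM T3 present; readout after 5 hr.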
* marks the source's active call; other numbers are inactive results; ? = inconclusive; . = no result shown; [ ] = another dose, or the depositor's remark. Compounds with a hit are over-represented: about 3% of the library has one in this group of screens. Unless noted, calls come from the whole dose curve; as a rule, active = well fitted curve in the direction sought with a large enough effect; inconclusive = small, poorly fitted or top-dose-only effect, or another doubt; inactive = no such curve, though single readings can be large; an effect the other way counts as inactive or inconclusive. Unless noted, % is set by controls: 0 for no effect and ±100 for the full control effect; potency is the fitted concentration of half-maximal effect.

SMILES	TR SRC2 fluor cs	Tau FP inhib	Tau fluor counter	Tau fibril ThT	TRb SRC2 PPI
O=C(COc1ccccc1)Nc1cccc(-c2nc3ccccc3[nH]2)c1	-2.0%	?	?	?	6.2%
COc1ccc(CCNC(=O)c2ccc3nc(-c4ccco4)c(-c4ccco4)nc3c2)cc1OC	11.2µM*[quencher]	?	12.6µM*[quencher]	6.31µM*	?
O=C1NNC(c2ccccc2)=N/C1=C\c1ccccc1Cl	-5.3%	?	-8.5%	?	-22.2%
CC(=O)OC[C@@H]1O[C@H](C/C=N\OC[C@@H](C)[C@H](OCc2ccccc2)C(C)C)C=C[C@@H]1OC(C)=O	-1.9%[11.2 µM]	4.9%[11.6 µM]	-11.7%[11.6 µM]	-7.0%[11.5 µM]	0.3%[11.2 µM]
CC(=O)N1CCc2c(sc3c2c(=O)n(Cc2ccccc2)c(=O)n3CC(=O)Nc2ccc(C)c(F)c2)C1	-12.5%	28.2µM*	?	?	2.3%
COc1ccc(NC(=S)Nc2ccc3nsnc3c2)cc1	-1.6%	-17.4%	?	11.2µM*	0.5%
CCCCN(CC)C(=O)Cn1c(=O)n(-c2ccc(OCC)cc2)c(=O)c2c3c(sc21)CCC3	?	2.5%	-5.4%	-5.1%	4.3%
Cc1ccc(-c2nn(C)c(=O)c3ccccc23)cc1CO	-3.2%	-1.8%	-3.9%	-9.5%	-7.7%
Cc1cc2oc(C(=O)N(Cc3ccccc3F)C3CCS(=O)(=O)C3)c(C)c2cc1Cl (stereo unspecified)	3.2%	0.2%	-17.0%	-17.0%	-5.9%
CCN(c1ccccc1)S(=O)(=O)c1nnc(NC(=O)c2ccco2)s1	-2.8%	-1.6%	-14.7%	?	5.4%
COc1cc(/C=N/NC(=O)c2cccc([N+](=O)[O-])c2)ccc1OCc1ccccc1	3.7%	?	11.2µM*[quencher]	?	-0.1%
O=C(Nc1ccccc1)N(O)c1ccc(Cl)cc1	1.5%	?	-20.2%	25.1µM*	0.7%
Fc1ccc2[nH]c3c(N4CCN(c5ccccc5)CC4)ncnc3c2c1	-11.2%	11.0%	25.1µM*[quencher]	?	4.8%
COC(=O)c1c(-c2cccs2)csc1NC(=O)c1ccc(OC)c(OC)c1	0.6%	?	-20.0%	?	-3.1%
COc1ccc(Cl)cc1NC(=O)CCC(=O)N1CCOc2ccccc21	1.5%	?	7.7%	9.5%	-0.2%
O=C1C(=O)c2c(C(=O)c3ccccc3)coc2-c2ccccc21	-4.9%	7.94µM*	?	2.51µM*	-10.1%
CCN(C(=O)c1cc2c(Cl)nc3ccc(C)cc3c2s1)c1cc(OC)ccc1OC	-1.2%	0.4%	-13.8%	-8.4%	1.6%
N=C(N)S/C=C\C(=O)O	0.5%	?	-18.7%	28.2µM*	-0.3%
CCN(c1ccccc1C)S(=O)(=O)c1nnc(NC(=O)c2ccccc2C)s1	6.6%	?	?	?	-1.9%
CCOC(=O)c1ccc(NC(=O)CCCn2nc(C)c3sc4ccccc4c3c2=O)cc1	-2.2%	1.1%	-26.0%	5.8%	4.1%
COc1ccc(C(=O)Oc2ccc(/C=N/NC(=O)c3ccccc3OC)cc2[N+](=O)[O-])cc1	-0.1%	-13.8%	-7.7%	?	11.9%
COc1ccc(OC)c(/C=C2\S/C(=N/NC(=O)c3ccc4ccccc4c3)NC2=O)c1	?	3.1%	?	8.91µM*	?
CC1N=C2c3ccccc3N=C(SCC(=O)NCc3ccc(Cl)cc3)N2C1=O (stereo unspecified)	-0.1%	-4.8%	-2.4%	0.2%	-3.9%
Cc1c2oc3c(C)ccc(C(=O)N[C@@H]4C(=O)N[C@H](C(C)C)C(=O)N5CCC[C@H]5C(=O)N(C)CC(=O)N(C)[C@@H](C(C)C)C(=O)O[C@@H]4C)c3nc-2c(C(=O)N[C@@H]2C(=O)N[C@H](C(C)C)C(=O)N3CCC[C@H]3C(=O)N(C)CC(=O)N(C)[C@@H](C(C)C)C(=O)O[C@@H]2C)c(N)c1=O	-0.4%[201 µM]	-18.8%	-9.0%	?	1.0%[201 µM]
COc1ccc(NC(=O)Nc2ccc(N3CCOCC3)c3nonc23)c(OC)c1	-0.8%	-9.5%	-20.8%	?	-17.3%
SMILES	TR SRC2 fluor cs	Tau FP inhib	Tau fluor counter	Tau fibril ThT	TRb SRC2 PPI
CCCCC(CC)COC(C)=O (stereo unspecified)	-2.1%[201 µM]	.	.	.	6.3%[201 µM]
Cc1ccc(NCc2cc3cc4c(cc3n(CC(=O)Nc3ccc(F)cc3F)c2=O)OCCO4)cc1	-0.5%	?	?	?	1.7%
Cc1ccccc1-c1nc2c(c(SCc3cccc(Cl)c3)n1)Cc1c(CO)cnc(C)c1O2	-1.3%	9.9%	-0.2%	0.6%	5.8%
CC(C)c1ccc(C2NC(=O)c3c(sc4c3CCN(C)C4)N2)cc1 (stereo unspecified)	3.4%	-6.6%	-8.3%	?	-0.8%
Cc1ccccc1C(=O)Nc1ccc2nc(Nc3cccc(C(F)(F)F)c3)cc(C)c2c1	?	?	5.62µM*[quencher]	-22.8%	3.7%
Cc1cc(N2CCN(C)CC2)nc2ccc(NC(=O)Nc3ccc(Cl)cc3)cc12	-1.9%	-13.5%	10µM*[quencher]	12.6µM*	1.1%
CC(=O)Oc1c(Cl)cc(Cl)cc1/C=C/c1ccc2ccccc2n1	-1.6%	-8.6%	-18.7%	-18.0%	0.1%
N#Cc1c(N2CCCCC2)nc(N)c2c(N)nc3c(c12)CC(c1ccccc1)O3 (stereo unspecified)	-2.5%	14.9%	11.2µM*[quencher]	?	-15.9%
CCN(CC)c1ccc(CNCCCSc2nnnn2C)cc1	-0.4%	3.8%	-11.0%	-3.1%	-7.5%
CCN(CC)CC(=O)Nc1ccc2c(c1)Nc1ccccc1CC2	-1.7%	4.5%	15.8µM*[quencher]	?	-20.3%
COc1ccccc1NC(=O)c1c(Nc2ccccc2C)sc(C(=O)Nc2cccc(Cl)c2)c1N	1.4%	?	?	-7.3%	5.4%
CCOc1ccc(NC2=C(OC)C(=O)c3ccccc3C2=O)cc1	-1.1%	?	?	10µM*	-21.5%
OCCCNC(=S)Nc1ccc2nc(-c3ccccn3)c(-c3ccccn3)nc2c1	-1.1%	-2.0%	2.1%	-4.7%	-1.3%
CCOC(=O)c1cc2c(=O)n3ccccc3nc2n(Cc2ccco2)c1=NC(=O)c1cc(C)cc(C)c1	-1.2%	3.3%	-12.4%	-10.9%	-0.4%
N#Cc1c(N)nc2c(c1N)CC(CO)O2 (stereo unspecified)	-0.1%	0.6%	2.3%	7.1%	-7.2%
S=C(Nc1ccc(Cl)c(Cl)c1)NC1CCCCC1	1.2%	?	?	4.9%	5.6%
O=C(NC(=S)Nc1ccc(N2CCCCC2)cc1)c1cccs1	-2.3%	?	15.8µM*[quencher]	12.6µM*	-1.9%
